# According to the supplement of paper PMC8728848:
# Shown is part of a subset that was picked to be rich in the strongest signals.
# B1: SAOUHSC 00176 (Staphylococcus aureus) (protein)
# chain: MSKILKCITLAVVMLLIVTACGPNRSKEDIDKALNKDNSKDKPNQLTMWVDGDKQMAFYKKITDQYTKKTGIKVKLVNIGQNDQLENISLDAPAGKGPDIFFLAHDNTGSAYLQGLAAEIKLSKDELKGFNKQALKAMNYDNKQLALPAIVETTALFYNKKLVKNAPQTLEEVEANAAKLTDSKKKQYGMLFDAKNFYFNYPFLFGNDDYIFKKNGSEYDIHQLGLNSKHVVKNAERLQKWYDKGYLPKAATHDVMIGLFKEGKVGQFVTGPWNINEYQETFGKDLGVTTLPTDGGKPMKPFLGVRGWYLSEYSKHKYWAKDLMLYITSKDTLQKYTDEMSEITGRVDVKSSNPNLKVFEKQARHAEPMPNIPEMRQVWEPMGNASIFISNGKNPKQALDEATNDITQNIKILHPSQNDKKGD
# Tests used:
# Assay in all cases: glycan array binding signal (z-score within array); higher = stronger binding
# Details in all cases: glycan notation: IUPAC condensed, linker removed
# [1] = target: GlcNAc(b1-3)Gal(b1-4)GlcNAc(b1-2)Man(a1-3)[GlcNAc(b1-3)Gal(b1-4)GlcNAc(b1-2)Man(a1-6)]Man(b1-4)GlcNAc(b1-4)GlcNAc
# Outline: (§1)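 The binding signal is a Z-score computed within each array. Data were drawn from 3228 arrays in the Consortium for Functional Glycomics database, restricted to those with a known protein sequence. Scores were averaged over arrays of the same protein sequence at different concentrations or buffers, and over linkers, and negative values can be taken as non-binding.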
# [2] = target: GlcNAc(b1-3)Gal(b1-4)GlcNAc(b1-3)Gal(b1-4)GlcNAc(b1-2)[GlcNAc(b1-3)Gal(b1-4)GlcNAc(b1-3)Gal(b1-4)GlcNAc(b1-6)]Man(a1-6)[GlcNAc(b1-3)Gal(b1-4)GlcNAc(b1-3)Gal(b1-4)GlcNAc(b1-2)Man(a1-3)]Man(b1-4)GlcNAc(b1-4)[Fuc(a1-6)]GlcNAc
# Outline: as §1
# [3] = target: GlcNAc(b1-3)Gal(b1-4)GlcNAc(b1-3)[GlcNAc(b1-3)Gal(b1-4)GlcNAc(b1-3)]GalNAc
# Outline: as §1
# [4] = target: GlcNAc(b1-3)[GlcNAc(b1-6)]GalNAc
# Outline: as §1
# [5] = target: GlcNAc(b1-6)Gal(b1-4)GlcNAc
# Outline: as §1
# Kdn(a2-3)Gal(b1-3)GalNAc = target: Kdn(a2-3)Gal(b1-3)GalNAc
# Outline: as §1
# Kdn(a2-3)Gal(b1-4)GlcNAc = target: Kdn(a2-3)Gal(b1-4)GlcNAc
# Outline: as §1
# [6] = target: Man(a1-2)Man(a1-3)[Man(a1-6)]Man(a1-6)[Man(a1-2)Man(a1-3)]Man(b1-4)GlcNAc(b1-4)GlcNAc
# Outline: as §1
# Neu5Ac(a2-3)Gal = target: Neu5Ac(a2-3)Gal
# Outline: as §1
# [7] = target: Neu5Ac(a2-3)Gal(b1-3)GlcNAc(b1-2)Man(a1-3)[Neu5Ac(a2-3)Gal(b1-3)GlcNAc(b1-2)Man(a1-6)]Man(b1-4)GlcNAc(b1-4)GlcNAc
# Outline: as §1
# [8] = target: Neu5Ac(a2-3)Gal(b1-3)GlcNAc(b1-3)Gal(b1-3)GlcNAc
# Outline: as §1
# [9] = target: Neu5Ac(a2-3)Gal(b1-3)[Fuc(a1-4)]GlcNAc
# Outline: as §1
# [10] = target: Neu5Ac(a2-3)Gal(b1-4)GlcNAc(b1-2)Man
# Outline: as §1
# [11] = target: Neu5Ac(a2-3)Gal(b1-4)GlcNAc(b1-2)[Neu5Ac(a2-3)Gal(b1-4)GlcNAc(b1-4)]Man(a1-3)[GlcNAc(b1-4)][Neu5Ac(a2-3)Gal(b1-4)GlcNAc(b1-2)[Neu5Ac(a2-3)Gal(b1-4)GlcNAc(b1-6)]Man(a1-6)]Man(b1-4)GlcNAc(b1-4)GlcNAc
# Outline: as §1
# [12] = target: Neu5Ac(a2-3)Gal(b1-4)GlcNAc(b1-3)Gal(b1-3)GlcNAc
# Outline: as §1
# [13] = target: Neu5Ac(a2-3)Gal(b1-4)GlcNAc(b1-3)Gal(b1-4)GlcNAc
# Outline: as §1
# [14] = target: Neu5Ac(a2-3)Gal(b1-4)GlcNAc(b1-3)Gal(b1-4)[Fuc(a1-3)]GlcNAc
# Outline: as §1
# [15] = target: Neu5Ac(a2-3)Gal(b1-4)GlcNAc6S
# Outline: as §1
# [16] = target: Neu5Ac(a2-3)Gal(b1-4)[Fuc(a1-3)]GlcNAc
# Outline: as §1
# [17] = target: Neu5Ac(a2-3)GalNAc(b1-4)GlcNAc
# Outline: as §1
# [18] = target: Neu5Ac(a2-6)Gal(b1-4)GlcNAc
# Outline: as §1
# [19] = target: Neu5Ac(a2-6)Gal(b1-4)GlcNAc(b1-2)Man(a1-3)[Neu5Ac(a2-3)Gal(b1-4)GlcNAc(b1-2)Man(a1-6)]Man(b1-4)GlcNAc(b1-4)GlcNAc
# Outline: as §1
# [20] = target: Neu5Ac(a2-6)Gal(b1-4)GlcNAc(b1-3)Gal(b1-3)GlcNAc
# Outline: as §1
# [21] = target: Neu5Ac(a2-6)Gal(b1-4)GlcNAc(b1-3)Gal(b1-4)GlcNAc(b1-3)Gal(b1-4)GlcNAc(b1-2)Man(a1-3)[Neu5Ac(a2-6)Gal(b1-4)GlcNAc(b1-3)Gal(b1-4)GlcNAc(b1-3)Gal(b1-4)GlcNAc(b1-2)Man(a1-6)]GalNAc
# Outline: as §1
# [22] = target: Neu5Ac(a2-6)GlcNAc(b1-4)GlcNAc(b1-4)GlcNAc
# Outline: as §1
# Neu5Ac(a2-8)Neu5Ac = target: Neu5Ac(a2-8)Neu5Ac
# Outline: as §1
# [23] = target: Neu5Ac(a2-8)Neu5Ac(a2-8)Neu5Ac
# Outline: as §1
binder,measurement,setting,value
B1,glycan array binding signal (z-score),[1],-0.101
same,glycan array binding signal (z-score),[2],-0.059
same,glycan array binding signal (z-score),[3],-0.02
same,glycan array binding signal (z-score),[4],-0.149
same,glycan array binding signal (z-score),[5],-0.124
same,glycan array binding signal (z-score),Kdn(a2-3)Gal(b1-3)GalNAc,-0.129
same,glycan array binding signal (z-score),Kdn(a2-3)Gal(b1-4)GlcNAc,-0.143
same,glycan array binding signal (z-score),[6],-0.172
same,glycan array binding signal (z-score),Neu5Ac(a2-3)Gal,-0.179
same,glycan array binding signal (z-score),[7],1.08
same,glycan array binding signal (z-score),[8],-0.055
same,glycan array binding signal (z-score),[9],-0.157
same,glycan array binding signal (z-score),[10],0.473
same,glycan array binding signal (z-score),[11],-0.073
same,glycan array binding signal (z-score),[12],-0.09
same,glycan array binding signal (z-score),[13],0.002
same,glycan array binding signal (z-score),[14],-0.015
same,glycan array binding signal (z-score),[15],-0.027
same,glycan array binding signal (z-score),[16],-0.132
same,glycan array binding signal (z-score),[17],-0.141
same,glycan array binding signal (z-score),[18],-0.148
same,glycan array binding signal (z-score),[19],-0.114
same,glycan array binding signal (z-score),[20],-0.079
same,glycan array binding signal (z-score),[21],0.358
same,glycan array binding signal (z-score),[22],2.56
same,glycan array binding signal (z-score),Neu5Ac(a2-8)Neu5Ac,-0.022
same,glycan array binding signal (z-score),[23],-0.055
